VACV mCherry inh: vaccinia inhibition (mCherry reporter); Potency, µM (top dose mostly 36.5 µM), inactives show top-dose activity change, negative = inhibition, most hits filed as inhibitors; 310,000 compounds, 0.63% hits; Vaccinia virus mCherry reporter infection, fluorescence; AID 720579; calls by dose curve; tested in A549 cells; also: nearly all actives have a fitted effect of over 35% in size
LASV entry inh: blocks Lassa virus binding to or entry into cells | 300,000 compounds, 1.2% hits | Potency, µM (series often up to 37.9 µM), for inactives: at the highest dose activity change, negative = inhibition, actives largely listed as inhibitors | Lassa virus pseudotype entry inhibition, cell reporter; calls by dose curve; tested in HEK293 cells; also: nearly all actives have a fitted effect of over 50% in size
VACV Venus inh: inhibitors of vaccinia virus (Venus reporter) | Vaccinia virus Venus reporter expression, fluorescence | Potency, µM (titrated, usually from 36.5 µM), for the others: at the top dose activity change, negative = inhibition, hits mostly inhibitors | 330,000 compounds, 0.46% hits | AID 720580; calls by dose curve; tested in A549 cells; also: nearly all actives have a fitted effect of over 30% in size
FMDV antiviral: foot and mouth disease virus antiviral activity; FMDV antiviral cell-based qHTS; Potency, µM (titrated, usually from 57.9 µM), inactives show at the highest dose activity change, negative = inhibition, most hits filed as inhibitors; 410,000 compounds, 1.2% hits; AID 1159524; calls by dose curve; tested in HEK293T cells; also: read-out not given here; nearly all actives have a fitted effect of over 45% in size
MARV entry inh: Marburg virus entry inhibition. Marburg virus pseudotyped entry inhibition, cell reporter. Potency, µM (titrated, usually from 37.8 µM), for the others: at the top dose activity change, negative = inhibition, actives largely listed as inhibitors. 300,000 compounds, 1.8% hits. AID 540276; calls by dose curve; tested in HEK293 cells
Sm TGR block: blocks Schistosoma mansoni thioredoxin glutathione reductase. Q962Y6. purified TGR, DTNB reduction, TNB absorbance 405 nm. Potency, µM (doses to about 114 µM), inactives show at the top dose activity change, negative = inhibition, hits mostly inhibitors. 360,000 compounds, 3% hits; active = well fitted inhibition curve with a large enough effect; inconclusive = small, poorly fitted or top-dose-only effect; inactive = no such curve, though single readings can be large or run the other way; also: nearly all actives have a fitted effect of over 60% in size
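TGR 20 nM + NADPH 100 uM (dispensed conc.), cpd preinc 15 min RT; start with NADPH (500 uM addition) then DTNB (15 mM addition). Kinetic TNB absorbance, 405 nm filter. Four-parameter Hill fit across titration.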
Active calls of the source: *; i = inactive; u = inconclusive; x = not tested or not shown; [ ] = another dose, or the depositor's remark. Only some compounds are listed: those with a hit (about 5.4% of all), similar ones and a draw of the others. % is scaled to controls: 0 for no effect and ±100 for the full control effect; potency is read from the fitted curve at half-maximal effect.

SMILES	VACV mCherry inh	LASV entry inh	VACV Venus inh	FMDV antiviral	MARV entry inh	Sm TGR block
CC(C)(C)NC(=O)C(c1ccc(O)cc1)N(C(=O)CCC(=O)Nc1nccs1)c1ccccc1F (stereo not drawn)	-8%	10%	-4%	-11%	u	-1%
CC(NC(=O)C1CCOCC1)c1nnc2n1CCN(Cc1ccc(F)cc1)CC2 (stereo not drawn)	-15%	x	-4%	-11%	x	x
COCCNC(=O)c1sc2ncccc2c1-n1c(C)ccc1C	-7%	-12%[46.1 µM]	-12%	-16%	x	3%
Cc1ccc(S(=O)(=O)c2ncccc2N)cc1	i	x	-20%	-11%	x	-22%
Cc1ccc(NC(=O)c2nc(S(=O)(=O)Cc3ccccc3F)ncc2Cl)cc1	-21%	x	-18%	x	x	x
COc1ccc(-c2cc(C(F)F)n3ncc(C(=O)N4CCN(C(=O)c5ccco5)CC4)c3n2)cc1	u	x	u	u	x	28µM*
CNS(=O)(=O)c1cccc(C(=O)OCC(=O)NC(C)CCc2ccccc2)c1 (stereo not drawn)	x	x	x	-3%	x	0%
COc1ccc(/C(O)=C2/C(=O)C(=O)N(CCN3CCOCC3)C2c2ccccn2)cc1OC (stereo not drawn)	-7%	11%	-28%	-4%	u	50µM*
O=C(O)c1ccc([N+](=O)[O-])c(CS(=O)(=O)c2ccc(Cl)cc2)c1	x	12%	x	-9%	9%	-14%
CC(C)(C)C(=O)NCCCc1nc2ccccc2n1CCCOc1ccc(Cl)cc1	x	u	u	20µM*	u	-16%
COc1ccc(-c2csc(NC(=O)COc3ccc(N(C)S(=O)(=O)c4ccc(C)cc4)cc3)n2)cc1	-10%	-2%	u	u	u	1%
Cc1ccc(S(=O)(=O)Oc2ccccc2/C=N/NC(N)=S)cc1	u	u	1.3µM*	x	u	5%
Cc1cccc(C)c1NC(=O)CCCCCC1NC(=O)NC1C (stereo not drawn)	i	0%	2%	12%	13%[46.1 µM]	25µM*
CC(=O)Nc1ccc(C(=O)N2CCCC(n3cc(C(=O)NCC(C)C)nn3)C2)cc1 (stereo not drawn)	i	x	-13%	3%	x	x
Cc1cc(=O)oc2ccc(OCC(=O)N(Cc3ccc(F)cc3)Cc3ccco3)cc12	-15%	-25%	-22%	20µM*	u	18µM*
O=S(=O)(c1cc(O)ccc1O)c1cccc2c(S(=O)(=O)c3cc(O)ccc3O)cccc12	-5%	x	3%	13%	x	11µM*
CCOc1ccc(CCNC(=O)Cn2ccc3cc(S(=O)(=O)N4CCCCC4)ccc32)cc1	-16%	-32%[46.1 µM]	-8%	-26%	x	2%
NC(=O)C1CCN(C(=O)/C=C/c2ccco2)CC1	i	4%	-10%	-11%	23%	7.9µM*
COc1ccc(/C=N/Nc2nc3ccccc3[nH]2)cc1OC	u	2%	-20%	-17%	u	0%
COc1ccc(Nc2ccc3c(c2)=NC2(CCCCC2)[N+]=3[O-])cc1	u	u	u	u	u	-22%
Oc1c(C(c2ccccn2)N2CCCCC2)cc(Cl)c2cccnc12 (stereo not drawn)	u	x	3%[7.34 µM]	-28%	x	3.5µM*
COc1ccc(/C=C2\C(=O)ON=C2c2cccc([N+](=O)[O-])c2)cc1	x	x	x	x	x	11µM*
CCC(=NC(C)c1ccccc1)c1c(O)n(C)c(=O)n(C)c1=O (stereo not drawn)	x	u	x	13µM*	u	-3%
Cc1nc(SCC(=O)NCc2ccco2)c2c(C)c(C)sc2n1	x	u	x	-2%	15µM*	u
COc1ccc(CN2CCOc3ccc(C(O)c4cccnc4)cc3C2)cc1O (stereo not drawn)	-13%	x	-7%	-19%	x	x
SMILES	VACV mCherry inh	LASV entry inh	VACV Venus inh	FMDV antiviral	MARV entry inh	Sm TGR block
CN1CCN(CCCN2c3ccccc3Sc3ccc(C(F)(F)F)cc32)CC1	u	13µM*	u	u	6.5µM*	9%
COc1cccc2c1Oc1cc([N+](=O)[O-])cc(N(C)C(C)=O)c1C=C2	7.1µM*	-11%[46.1 µM]	-21%	26%	-29%[46.1 µM]	-1%
CCCS(=O)(=O)NCc1c(C)ncc2c1CCN(C(=O)/C=C/c1ccc(F)cc1F)C2	-6%	x	-8%	3%	x	x
O=S1(=O)CC(O)C(NCc2ccco2)C1 (stereo not drawn)	x	0%	x	0%	5%	-5%
Cc1ccc(CNC(=O)C2CCN(C(=O)N3CC(C)Oc4ccc(Cl)cc43)CC2)cc1 (stereo not drawn)	i	26%[46.1 µM]	-9%	-27%	x	4%
Cc1ccc(-n2ncc(C(=O)N3CCN(C4CCCCC4)CC3)c2C2CCN(C(=O)OC(C)(C)C)CC2)cc1C	-24%	2µM*	-22%	u	x	0%
O=C(CCS(=O)(=O)c1ccc(Br)cc1)Nc1cc(F)ccc1F	11µM*	-8%	u	-6%	u	13µM*
O=C(Nc1ccc(Cl)cc1C(=O)O)c1ccc2c(c1)C(=O)N(Cc1ccco1)C2=O	x	-13%	x	-4%	-3%	50µM*
CCOc1ccc(-c2cc(OC(=O)c3ccccc3)c3c(C)oc(C)c3c(=O)c2)cc1	-10%	u	30%	6%	-15%[46.1 µM]	50µM*
Cc1ccc(C)c(NS(=O)(=O)c2cc(C(=O)NCc3ccco3)ccc2C)c1	-3%	u	-22%	40%	-18%	51%
COc1ccc(OC)c(C2=NO[C@@](CC(=O)O)(C(=O)Nc3ccc4c(c3)OCCO4)C2)c1	-14%	16%[46.1 µM]	-16%	-11%	0%[46.1 µM]	13µM*
CCCN(CCC)Cc1c(C(=O)N/N=C/c2ccc(C)o2)nnn1-c1nonc1N	-23%	-14%	u	17%	-29%[46.1 µM]	-4%
CCCC(=O)NC(c1ccc(OC)c(OC)c1)c1cc(Cl)c2cccnc2c1O (stereo not drawn)	13µM*	u	u	-1%	10µM*	x
O=C1CC(N2CCN(c3ccccc3)CC2)C(=O)N1c1cccc(Br)c1 (stereo not drawn)	x	x	x	-11%	x	-36%
COc1ccc(NC(=O)c2cc(C(C)C)on2)c(OC)c1	-14%	x	-3%	40%	x	11%
CCOC(=O)/C(C#N)=C1\Nc2ccccc2N=C1N(CC(C)C)CC(C)C	-8%	-3%	-1%	x	u	0%
Oc1ccccc1C1CC(c2cccs2)=NC(c2ccc(Cl)cc2)N1 (stereo not drawn)	x	x	x	-15%	x	u
O=C(CN1CCN(S(=O)(=O)c2ccc(Br)cc2)CC1)c1ccc(O)c(O)c1	x	x	x	-21%	x	14µM*
CC(CCN1CCCCc2nc(C)c(C)cc21)=NO[C@@H](C)c1cn([C@H](CO)Cc2ccccc2)nn1	x	x	x	x	-12%[14.2 µM]	x

Assay outcomes as filed in PubChem BioAssay.
